Laboratory results: PubChem BioAssay (NCI)
Several values for one entry are separate records, joined by “and”; a condition that tells them apart may be missing. Identical values can stand only once. About 79,000 compounds went through this panel and 15% of them were active in at least one assay; those are over-represented in the sample as a whole. Some structures have more than one record in an assay (separate samples or runs), and their calls can disagree. Activity calls are given as the source filed them. No stated cut-off is given here; in the data, active means growth inhibition above about 70%; inactive means the rest.

Legend:
[1] = NCI Yeast Anticancer Drug Screen. Data for the rad50 strain (AID 155);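 further: 0% = growth of vehicle-only cultures of the same strain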; settings: S. cerevisiae rad50 strain growth inhibition, stronger effect = higher value
Method in brief: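 DNA repair mutant yeast, compound exposure, growth read-out; inhibition is taken relative to vehicle.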

[2] = NCI Yeast Anticancer Drug Screen. Data for the mec2-1 strain (AID 157); settings: S. cerevisiae mec2-1 strain, stronger effect = higher value
Method in brief: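 Compounds were applied to mec2-1 yeast cells. Their growth was then compared with that of vehicle-treated cultures to give growth inhibition.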

[3] = NCI Yeast Anticancer Drug Screen. Data for the sgs1 mgt1 strain (AID 161);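 further: 0% = growth of cultures given vehicle only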; settings: S. cerevisiae sgs1 mgt1 strain, stronger effect = higher value
Method in brief: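 This yeast growth screen uses a strain with defined DNA-repair lesions; compound-treated growth is compared with vehicle-treated growth.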

[4] = NCI Yeast Anticancer Drug Screen. Data for the cln2 rad14 strain (AID 165);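 further: 0% = growth equal to vehicle treated cultures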; settings: S. cerevisiae cln2 rad14 strain, stronger effect = higher value
Method in brief: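 Strain: cln2 rad14 yeast, altered in cell cycle control and DNA damage repair. Read-out: growth inhibition vs vehicle.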

[5] = NCI Yeast Anticancer Drug Screen. Data for the bub3 strain (AID 167); settings: S. cerevisiae bub3 mutant strain, stronger effect = higher value
Method in brief: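 In this screen, a yeast mutant lacking normal mitotic checkpoint function is challenged with compound. Relative growth versus vehicle gives the inhibition value.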

[6] = NCI Yeast Anticancer Drug Screen. Data for the mlh1 rad18 strain (AID 175); settings: S. cerevisiae mlh1 rad18 strain growth inhibition, stronger effect = higher value
Method in brief: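 A repair-deficient yeast strain is exposed to test compound, and growth is scored relative to vehicle-treated controls.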

[7] = at 5.0 µM (retest, dose inferred, filed as 0.5)
[8] = at 50.0 µM (retest, dose inferred, filed as 5.0)

| SMILES | growth inhibition [1, 7] | growth inhibition [1, 8] | growth inhibition ([1]; at 50.0 µM) | growth inhibition [2, 7] | growth inhibition [2, 8] | growth inhibition ([2]; at 50.0 µM) | growth inhibition [3, 7] | growth inhibition [3, 8] | growth inhibition ([3]; at 50.0 µM) | growth inhibition [4, 7] | growth inhibition [4, 8] | growth inhibition ([4]; at 50.0 µM) | growth inhibition [5, 7] | growth inhibition [5, 8] | growth inhibition ([5]; at 50.0 µM) | growth inhibition [6, 7] | growth inhibition [6, 8] | growth inhibition ([6]; at 50.0 µM) |
| --- | --- | --- | --- | --- | --- | --- | --- | --- | --- | --- | --- | --- | --- | --- | --- | --- | --- | --- |
| CCC1(CC)C(=O)[N-]C(=O)[N-]C1=O.[Au+].[Au+].c1ccc([PH+](c2ccccc2)c2ccccc2)cc1.c1ccc([PH+](c2ccccc2)c2ccccc2)cc1 | 99% (active) | 94% (active) | 1.75% (inactive) | 99% (active) | 97% (active) | 80.6% (active) | 99% (active) | 96% (active) | -4.5% (inactive) | 95% (active) | 96% (active) | 35.1% (inactive) | 99% (active) | 90% (active) | 2.2% (inactive) | 98% (active) | 96% (active) | 4.65% (inactive) |
| CN(CCC(N)CC(=O)NC1C=CC(n2ccc(N)nc2=O)OC1C(=O)O)C(=N)N (configuration not stated) | 48% (inactive) | 95% (active) | 91.8% (active) | 86% (active) | 98% (active) | 92.8% (active) and 93.4% (active) | 42% (inactive) | 90% (active) | 90.9% (active) | 88% (active) | 97% (active) | 90% (active) and 90.2% (active) | 68% (inactive) | 96% (active) | 91% (active) and 92% (active) | 72% (active) | 97% (active) | 90.6% (active) and 90.7% (active) |
| COC(=O)C(C)(C)[n+]1c(C)cc(C)cc1C | -13% (inactive) | -6% (inactive) | -5.45% (inactive) | -5% (inactive) | -35% (inactive) | -3% (inactive) | -17% (inactive) | -14% (inactive) | -3.1% (inactive) | -10% (inactive) | -8% (inactive) | -7.1% (inactive) | 1% (inactive) | 8% (inactive) | -6.5% (inactive) | -1% (inactive) | 5% (inactive) | 5.9% (inactive) |
| c1ccc2c[n+](CCCCCCCCCC[n+]3ccc4ccccc4c3)ccc2c1 | 67% (inactive) | 95% (active) | 89.2% (active) | 70% (active) | 98% (active) | 91.2% (active) | 79% (active) | 98% (active) | 90.5% (active) | 68% (inactive) | 98% (active) | 83.7% (active) | 88% (active) | 99% (active) | 91.3% (active) | 72% (active) | 94% (active) | 88.1% (active) |
| Cc1cc(N=Nc2ccccc2C)ccc1N | 34% (inactive) and 23% (inactive) | 44% (inactive) and 96% (active) | 91.4% (active) and 88.5% (active) | 46% (inactive) and 23% (inactive) | 52% (inactive) and 99% (active) | 93% (active) and 91.7% (active) | -4% (inactive) and 31% (inactive) | 99% (active) and 96% (active) | 93.5% (active) and 89.3% (active) | 41% (inactive) and 20% (inactive) | 98% (active) and 96% (active) | 91.1% (active) and 91.5% (active) | 12% (inactive) and 41% (inactive) | 97% (active) and 99% (active) | 91.5% (active) and 90% (active) | 32% (inactive) and 35% (inactive) | 38% (inactive) and 97% (active) | 90.8% (active) and 91.9% (active) |
| COc1cc(C(=O)CCN(CCCl)CCCl)cc(OC)c1OC | -1% (inactive) | 68% (inactive) | 95.5% (active) | 0% (inactive) | 67% (inactive) | 97.3% (active) | 13% (inactive) | 82% (active) | 97.2% (active) | 0% (inactive) | 55% (inactive) | 99.5% (active) | -3% (inactive) | 82% (active) | 93.2% (active) | 13% (inactive) | 83% (active) | 97.1% (active) |
| CCC[CH2][Sn]1([CH2]CCC)[O]CC(c2ccccn2)C[O]1 | 36% (inactive) | 98% (active) | 87.2% (active) | 28% (inactive) | 98% (active) | 90.7% (active) | 34% (inactive) | 98% (active) | 88.2% (active) | 21% (inactive) | 97% (active) | 89.5% (active) | 37% (inactive) | 99% (active) | 89% (active) | 44% (inactive) | 98% (active) | 87.4% (active) |
| C[CH2][Pb]([CH2]C)([CH2]C)[n]1cnc2ccccc21 | 4% (inactive) | 87% (active) | 66% (inactive) | 2% (inactive) | 98% (active) | 74% (active) | 5% (inactive) | 97% (active) | 82.2% (active) | -3% (inactive) | 62% (inactive) | 41.8% (inactive) | 2% (inactive) | 97% (active) | 80.3% (active) | 4% (inactive) | 98% (active) | 79% (active) |
| CC(C)COP(=O)(O)OCC(C)C.[Al] | -2% (inactive) | -11% (inactive) | 3.45% (inactive) | -4% (inactive) | -9% (inactive) | 16.6% (inactive) | -5% (inactive) | -4% (inactive) | 3.05% (inactive) | -1% (inactive) | 3% (inactive) | -12.1% (inactive) | 1% (inactive) | 31% (inactive) | -0.75% (inactive) | -2% (inactive) | -10% (inactive) | 18.2% (inactive) |
